Laboratory results taken from PubChem BioAssay AID504853 (Southern Research Specialized Biocontainment Screening …, 2011).
Potency and affinity values are given separately. A number with no mark means an inactive call. How the calls were made is not given here.

assay: HepG2 cell cytotoxicity, dose response, cytotoxicity control, set 3 (AID 504853); settings: series mostly up to 50 µM; viability: at the top concentration

Row | SMILES | viability
1 | COC(=O)C(C)Oc1ccc(Cc2ncc(C(F)(F)F)cc2Cl)cc1 (stereo not given) | 94.3%
2 | CCSc1nc2ccccc2c(=O)[nH]1 | 98.5%
3 | Cc1c[nH]c(=S)[nH]c1=O | 100%
4 | Cc1ccc(NC(=O)CSc2nc3ccccc3c(=O)[nH]2)cc1Cl | 96.8%
5 | CN(C(=O)CSc1nc2ccccc2c(=O)[nH]1)C1CCCCC1 | 98.8%
6 | O=C(CSc1nccc(=O)[nH]1)NC1CCCCC1 | 99.4%
7 | CCC(Sc1nc2c(c(=O)[nH]1)CCC2)C(=O)Nc1cccc(OC)c1 (stereo not given) | 90.7%
8 | CC(C)NC(=O)CSc1nc2ccccc2c(=O)[nH]1 | 93.4%
9 | Cc1nc(SCC(=O)N(C)c2ccccc2)[nH]c(=O)c1C | 99.8%
10 | CN1CCC(NC(=O)CSc2nc3ccccc3c(=O)[nH]2)CC1 | 109%
11 | O=C(CSc1ccccn1)NC1CCCCC1 | 92.8%
12 | O=C(CSc1nc2c(c(=O)[nH]1)CCC2)NC1CCCCC1 | 99.8%
13 | CCC(Sc1nc2ccccc2c(=O)[nH]1)C(=O)NC1CCCCC1 (stereo not given) | 104%
14 | O=C(CSc1nc2ccccc2c(=O)[nH]1)N1CCOCC1 | 107%
15 | O=c1[nH]c(=S)[nH]c2ccccc12 | 99.8%
16 | Cc1nc(SCC(=O)NC2CCCC2)[nH]c(=O)c1C | 107%
17 | Cc1nc(SCc2ccccc2Cl)[nH]c(=O)c1C | 107%
18 | O=C(CSc1nc2c(c(=O)[nH]1)CCCC2)NC1CCCCC1 | 99.1%
19 | O=c1[nH]c(SCc2ccccc2Cl)nc2c1CCCC2 | 98.5%
20 | COC(=O)C(Nc1nc(SCC(=O)NC2CCCCC2)nc2ccccc12)c1ccccc1 (stereo not given) | 80.8%
21 | CCOC(=O)CSc1nc(C)c(C)c(=O)[nH]1 | 99.2%
22 | Cc1ccc(NC(=O)COC(=O)CCc2c[nH]c3ccccc23)cc1[N+](=O)[O-] | 99.5%
23 | Cc1cccc(/C=C/C(=O)c2ccc([N+](=O)[O-])o2)c1 | 98.6%
24 | Cc1cnc(SCC(=O)NC2CCCCC2)[nH]c1=O | 108%
25 | Cc1nc(SCC(=O)NCCC(C)C)[nH]c(=O)c1C | 102%
